Bioassay records deposited in PubChem by several laboratories.
In the library only some 3.6% were active in any assay of this set; here they are far more common.
WT yeast gro inh: growth inhibition of WT yeast, mitochondrial fusion screen | mitochondrial fusion phenotypic screen, WT strain | inhibition, % at 10 µM | 190,000 tested, 2.1% active; in the data active = inhibition above about 58%; tested in S. cerevisiae
HCT116 PTEN-null: growth suppressors of cells with PTEN tumor suppressor deletion | viability, % at 10 µM | 140,000 tested, 1.2% active | AID 827 | HCT116 PTEN-null viability, CellTiter-Glo, 60 h; hits give low values;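 active = viability at or below a set limit, 4 SD under the median of all tested compounds, cut at about 3.7% in these data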;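 also: PTEN knockout HCT116 line with beta catenin targeted HCT116 as companion control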
DAT uptake mod: human DAT dopamine uptake with cocaine, either direction. Q01959. LLC-PK1 hDAT cells, [14C]-dopamine uptake with cocaine IC80; actives deviate in either direction. B-score at 10 µM. 110,000 tested, 1.3% active;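 active = Z score or B-score, a plate-position-corrected score, falls beyond the plate's 99.7% confidence bounds, in either direction; inactive = both scores lie inside the 99.7% bounds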;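 also: scored against the spread of the other compound wells on the same plate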
Target sequence (Q01959 whole entry, looked up): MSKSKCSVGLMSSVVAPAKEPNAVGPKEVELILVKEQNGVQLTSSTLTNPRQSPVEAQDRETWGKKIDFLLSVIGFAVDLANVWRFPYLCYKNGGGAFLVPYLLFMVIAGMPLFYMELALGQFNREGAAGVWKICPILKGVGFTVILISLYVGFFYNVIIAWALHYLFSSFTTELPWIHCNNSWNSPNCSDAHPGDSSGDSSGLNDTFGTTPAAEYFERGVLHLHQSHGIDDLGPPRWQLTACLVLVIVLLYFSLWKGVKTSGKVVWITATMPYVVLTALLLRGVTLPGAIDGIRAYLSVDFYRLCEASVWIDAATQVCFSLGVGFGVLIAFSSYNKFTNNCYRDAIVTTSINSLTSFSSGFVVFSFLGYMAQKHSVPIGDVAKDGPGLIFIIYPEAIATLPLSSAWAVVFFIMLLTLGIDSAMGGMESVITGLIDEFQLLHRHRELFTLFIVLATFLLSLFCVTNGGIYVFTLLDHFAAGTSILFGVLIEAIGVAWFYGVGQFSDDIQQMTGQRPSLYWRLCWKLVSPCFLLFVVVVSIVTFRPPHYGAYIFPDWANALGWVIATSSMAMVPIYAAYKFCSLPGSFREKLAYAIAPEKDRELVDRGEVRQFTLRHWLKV
bCat KO growth: beta-catenin-lacking colon tumor cell growth suppression. 140,000 tested, 1.5% active. HCT116 beta-catenin knockout viability, CellTiter-Glo, 60 h; hits give low values. viability, % at 10 µM;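 active = viability at or under a set limit, the compound median less 4 SD, cut at about 6% in these data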;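 also: 0% = Hyamine 1622 control at 20 µM and 100% = untreated cell control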
The depositor's hits bear a star; x = no result shown.

SMILES	WT yeast gro inh	HCT116 PTEN-null	DAT uptake mod	bCat KO growth
COc1ccccc1OCCC(=O)OCC(=O)NC(C)c1ccccc1 (centres undefined)	-11	93	x	99
CSc1nc(Cl)c(Cc2ccc(OC(C)C)cc2)c(N(C)C)n1	63*	56	x	54
CC(=O)c1ccc(-n2c(C)ccc2-c2ccccc2)cc1	62*	72	-1.4	63
CC(C)(C)CC(C)(C)NC(=S)N1CCN(Cc2ccc3c(c2)OCO3)CC1	37	x	x	x
O=c1cc(-c2ccccc2Cl)oc2c(NS(=O)(=O)c3cc(Cl)cc(Cl)c3O)ccc(O)c12	44	46	-6.3*	44
COc1cc(NC(=O)c2ccc([N+](=O)[O-])cc2)ccc1NC(=O)C(C)C	-4	x	x	x
COc1cc(C2Nc3c(F)cccc3C3C=CCC32)cc(Br)c1OC (centres undefined)	12	x	x	x
Cc1ccc(Cn2c(=O)sc3ccccc3c2=O)cc1	0	90	-0.066	88
CC1(C)C2CCC1(CS(=O)(=O)Nc1ccc(S(=O)(=O)N3CCCCC3)cc1)C(=O)C2 (centres undefined)	-5	93	x	94
CCOC(=O)c1c(CN2CCOCC2)n(-c2ccccc2)c2cc(Br)c(OC)cc12	73*	30	0.26	41
COc1ccccc1-c1nnc(Sc2nc([N+](=O)[O-])nn2C)o1	-16	2.4*	0.57	2.1*
CCOc1ccc(Cc2c(Cl)nc(SC)nc2N(C)C)cc1	58	23	x	16
C/C(N)=C(/C#N)C(=O)COC(=O)[C@@H](NC(=O)c1ccccc1Cl)C(C)C	-22	x	x	x
Fc1ccc(CO/N=C/C2=C(Cl)c3ccccc3CC2)cc1	58*	87	1.7	88
COc1cc(OC)cc(C(=O)N2CCN=C2SCc2cccnc2)c1	4	92	1.6*	95
CCN=c1scc(-c2ccc3c(c2)NC(=O)CO3)n1N=C1CCCC1	3	20	5.5*	13
Cc1cccnc1Nc1nc(-c2ccccn2)cs1	-3	0.8*	-0.73	0.7*
CCOC(=O)c1cnc2c(N=Nc3cccc(Cl)c3)c(N)nn2c1N	19	2.5*	-0.45	3.4*
S=C(NCCSCc1ccc(Cl)cc1Cl)Nc1ccccc1	80*	87	0.11	84
O=C(Nc1ccc2nc(SCc3ccc(Cl)cc3)sc2c1)c1ccccc1C(=O)N1CCOCC1	57	23	-7.1*	24
COC(=O)CSc1nc2ccc(NC(=O)c3ccccc3C(=O)N3CCOCC3)cc2s1	-11	93	x	94
CN(NC(=S)Nc1ccc(OC(F)F)cc1)C(=S)Nc1ccc(OC(F)F)cc1	65*	75	x	96
COc1ccc(-c2nc(CN3CCN(c4cc(C)nc(C)c4)CC3)c(C)o2)c2ccccc12	37	x	x	x
COc1ccc2[nH]c3c(NCCC4=CCCCC4)ncnc3c2c1	84*	x	x	x
Cc1nnc(SCC(=O)NC(C)(C)C)n1CCc1ccccc1	11	100	-0.47	85
SMILES	WT yeast gro inh	HCT116 PTEN-null	DAT uptake mod	bCat KO growth
CCCCOc1ccc(/C=C/C2=CC(C)(C)NC(=S)N2)cc1OCC	28	x	x	x
Cc1ccccc1NC(=S)NCCc1ccccc1	31	91	x	94
O=C(c1ccc(COc2ccccc2Cl)o1)N1CCN(Cc2ccc3c(c2)OCO3)CC1	39	94	0.85	84
CN(c1cccc(NC(=O)CN(c2ccc(C34CC5CC(CC(C5)C3)C4)cc2)S(C)(=O)=O)c1)S(C)(=O)=O	-4	2.0*	0.49	1.9*
O=C(NCC(c1cccnc1)N1CCN(c2ccc(F)cc2)CC1)c1ccco1 (centres undefined)	-3	x	-0.74	x
Cc1cc(C)c2c3c(sc2n1)C1(CCSCC1)C(C#N)=C(N)O3	-18	80	-1	77
CC(C)c1ccc(-c2noc(C3CCCN(C(=O)c4ccc(F)cc4F)C3)n2)cc1 (centres undefined)	72*	19	-0.92	14
COc1ccc2c(c1)C(=O)[C@@H](O)[C@H](c1ccc(OC)c(Br)c1)O2	25	11	-0.0096	11
CC(C)CN(C(=O)CN1CCc2ccccc21)c1c(N)n(CC(C)C)c(=O)[nH]c1=O	-21	x	x	x
CN(C)C1=NCC(CSC(=N)N)S1 (centres undefined)	-9	x	x	x
COc1ccc(C(=O)Nc2cccc(-c3cc4ccccc4oc3=O)c2)cc1[N+](=O)[O-]	11	44	x	37
CN=CC1=C(O)c2ccccc2C1=O	16	100	1.5	97
Cc1ccc(C(=O)CC2(O)C(=O)N(C)c3ccccc32)s1 (centres undefined)	-5	x	x	x
CCNc1nc(NC(C)C)nc(ON=C(C)C)n1	3	99	x	84
CC1=CN2C(=N)/C(=C/c3ccc(Sc4ccc(Cl)cc4)o3)C(=O)N=C2S1	24	73	x	72
COC(=O)[C@@]1(Cc2ccc(F)cc2)[C@H]2c3cc(C(=O)N(C)C)n(C[C@H](O)CO)c3C[C@H]2CN1C(=O)c1ccccc1	2	90	-0.25	84
O=C(/C=C/c1ccc(Cl)cc1)NC(=S)Nc1ccc(NC(=O)c2ccco2)cc1	7	13	x	17
Cc1nc(-n2[nH]c3c(c2=O)CCCC3)[nH]c(=O)c1Cc1ccccc1	14	3.2*	-2.3	5.3*
CC(=O)Nc1ccc(S(=O)(=O)NNC2=NS(=O)(=O)c3ccccc32)cc1	5	x	x	x
NC(=O)c1ccc(NC(=O)COC(=O)c2c3c(nc4ccccc24)/C(=C\c2cccs2)CCC3)cc1	76*	1.8*	x	1.8*
COc1ccc(/C=C2\CCCC3C2=NC(=S)NC3c2ccc(OC)cc2)cc1 (centres undefined)	72*	36	x	35
Cc1cccc2cc(CN(Cc3nnnn3Cc3ccco3)C3CCCC3)c3nnnn3c12	21	76	-7.4*	84
Cc1cccc2nc(-c3ccccc3)nc(N[C@@H](CO)c3ccccc3)c12	66*	42	x	53
O=C(COc1ccccc1)Nc1cccc(-c2nc3cc4ccccc4cc3[nH]2)c1	75	1.1*	0.46	1.7*
COc1ccc(-n2nc(C(=O)NCC(=O)NCc3ccccc3OC)c3ccccc3c2=O)c(OC)c1	-5	x	x	x
SMILES	WT yeast gro inh	HCT116 PTEN-null	DAT uptake mod	bCat KO growth
O=C(COc1ccccc1-c1ccccc1)NN=C1CCCC1	15	x	x	x
O=C(Cc1cccs1)N1CCN(S(=O)(=O)c2ccc(F)cc2)CC1	9	x	x	x
Cc1cc(NS(=O)(=O)c2ccc(NC(=O)c3ccco3)cc2)nc(C)n1	5	87	-0.45	88
COCCn1c(=NC(=O)CSCC(=O)Nc2cc(C)on2)sc2cc(C(=O)OC)ccc21	-2	0.5*	x	80
O=C(Cc1cccs1)NCc1ccc(F)cc1	2	109	-1.2	104
CCn1c(/C=C/N(C(C)=O)c2ccccc2)[n+](CCCS(=O)(=O)[O-])c2cc(Cl)c(Cl)cc21	12	x	x	x
COc1cc(C(=O)Oc2ccccc2/C=N/NC(=O)c2ccc(Cl)cc2Cl)cc(OC)c1OC	4	2.4*	-1.3	2.7*
O=C(Nc1cccnc1)Nc1cc(Cl)cc(Cl)c1	77*	x	x	x
Cc1ccc(-c2cc(-c3ccccc3)nc(N/N=C/c3cccnc3)n2)cc1	x	x	0.67	x
